Measured values as given in article PMC4336329 (PLoS ONE, 2015).
Among all 310,000 compounds or so, about 14,000 (4.5%) showed an effect of 50% or more. Effects have a minus sign here. The sample as a whole holds a higher share of strong results than the screen did.

molecular target: human ether-à-go-go-related gene (hERG) potassium channel (human, UniProt Q12809); assay: primary screen, population patch clamp on CHO cells stably expressing hERG; higher = less effect of the substance
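Also: peak tail current of the secondary pulse compared with the same well before compound.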

Chain of human ether-à-go-go-related gene (hERG) potassium channel (Q12809 whole entry, looked up): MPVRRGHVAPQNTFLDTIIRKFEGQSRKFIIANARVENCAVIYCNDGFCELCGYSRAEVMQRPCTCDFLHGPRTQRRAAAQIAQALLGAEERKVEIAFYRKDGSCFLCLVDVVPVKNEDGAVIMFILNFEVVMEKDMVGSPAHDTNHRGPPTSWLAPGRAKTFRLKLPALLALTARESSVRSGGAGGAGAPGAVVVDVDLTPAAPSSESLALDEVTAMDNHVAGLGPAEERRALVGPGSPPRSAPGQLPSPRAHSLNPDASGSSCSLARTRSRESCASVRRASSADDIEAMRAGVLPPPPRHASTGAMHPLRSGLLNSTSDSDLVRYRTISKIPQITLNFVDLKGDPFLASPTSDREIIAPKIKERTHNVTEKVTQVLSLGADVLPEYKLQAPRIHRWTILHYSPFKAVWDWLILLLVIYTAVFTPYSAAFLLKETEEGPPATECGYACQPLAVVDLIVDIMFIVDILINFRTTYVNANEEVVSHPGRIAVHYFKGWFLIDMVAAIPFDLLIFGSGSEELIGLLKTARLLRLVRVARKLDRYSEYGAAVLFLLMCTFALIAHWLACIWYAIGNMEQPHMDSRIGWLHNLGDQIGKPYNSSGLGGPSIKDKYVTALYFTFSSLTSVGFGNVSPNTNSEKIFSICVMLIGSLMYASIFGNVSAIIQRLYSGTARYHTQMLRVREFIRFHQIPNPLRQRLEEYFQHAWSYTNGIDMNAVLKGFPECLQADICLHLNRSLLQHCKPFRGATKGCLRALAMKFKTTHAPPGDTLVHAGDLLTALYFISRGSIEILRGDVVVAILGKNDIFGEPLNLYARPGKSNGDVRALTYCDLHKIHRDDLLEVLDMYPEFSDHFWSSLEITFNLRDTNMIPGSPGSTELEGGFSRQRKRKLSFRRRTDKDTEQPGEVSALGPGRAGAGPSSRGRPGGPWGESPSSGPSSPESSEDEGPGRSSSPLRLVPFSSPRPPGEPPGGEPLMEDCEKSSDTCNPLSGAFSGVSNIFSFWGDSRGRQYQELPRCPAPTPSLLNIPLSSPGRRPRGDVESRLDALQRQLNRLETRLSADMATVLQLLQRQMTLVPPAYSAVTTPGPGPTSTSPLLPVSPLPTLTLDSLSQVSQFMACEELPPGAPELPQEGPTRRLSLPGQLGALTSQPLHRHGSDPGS

Structure (SMILES) | hERG current change (%, negative = inhibition) at 10uM
Cc1ccc(N=C(N)N=C(N)N)cc1 | 16.9%
Cc1cc(C)cc(N(CC(=O)Nc2ccc(Br)cc2)S(=O)(=O)c2c(C)[nH]c(=O)[nH]c2=O)c1 | -76.4%
CC(CC(=O)OCC(=O)NCc1ccc(Cl)cc1)c1ccccc1 (stereo not shown) | -7.65%
CCOC(=O)C1CCN(S(=O)(=O)c2ccc(C)c(C(=O)NC3CCCCC3)c2)CC1 | -55.8%
COc1cccc(N(C(=O)Cn2nnc(-c3cccs3)n2)C(C(=O)NC2CCCCC2)c2ccncc2)c1 (stereo not shown) | 8%
COc1ccc(F)cc1C(=O)C1CCCN(C(=O)c2ocnc2C)C1 (stereo not shown) | -10.1%
Cc1cc(N2CCOCC2)nc2ccc(Cl)cc12 | 9.25%
Cc1occc1-c1nnc(SCC(=O)NCCc2ccccc2)n1Cc1ccccc1 | -81.1%
COc1ccc(OC)c(NC(=O)CSc2nnc(C)n2Cc2ccccc2)c1 | -23.5%
COc1ccc(CNC(=O)C/C(C)=N/NC(=O)c2ccc(OC)cc2OC)cc1 | -10.5%
CCN(CC(=O)Nc1cc(Cl)ccc1C)C(=O)CCOc1ccc(C)cc1 | -8.25%
CCC(=O)N1CCN(c2ccc(Cl)cc2NC(=O)c2ccc3c(c2)OCCO3)CC1 | -37.2%
COc1cccc(CC2(CO)CCCN(Cc3c(C)cc(C)cc3-n3cccn3)C2)c1 (stereo not shown) | -84.4%
CCOC(=O)C1CCCN(Cc2ccc(OCC)cc2)C1 (stereo not shown) | -42.9%
COc1ccc(Cl)cc1NS(=O)(=O)N1CCOCC1 | 6.86%
CC(C)CCN(C(=O)C1CSC2(C)CCC(=O)N12)c1c(N)n(Cc2ccccc2)c(=O)[nH]c1=O (stereo not shown) | 6.21%
O=C(CCSCc1ccc(Cl)cc1)NCCC1=CCCCC1 | 11.4%
FC(F)(F)c1cc(-c2cccs2)nc(-n2cc(Cl)cn2)n1 | 0.253%
CCOC(=O)C1CCN(c2cc(C)nc3cc(-c4cccc(F)c4)nn23)CC1 | -5.74%
Cn1nnc2ccccc2c1=O | 12.5%
O=C(NCc1ccccc1)C1=C[C@@H](c2csc3ccccc23)C[C@@H](OCCCCO)O1 | -69%
CCOC(=O)C1(Cc2cccc(F)c2)CCN(CC2CC2)CC1 | -33.4%
O=S(=O)(c1cccs1)N1CCC(CO)(Cc2ccc(Cl)cc2)CC1 | -7.74%

Structure (SMILES) | hERG current change (%, negative = inhibition) at 10uM
CCOc1ccc(S(=O)(=O)NCc2ccccc2)cc1C(N)=O | 18.9%
O=P(C(=Nc1ccc(Cl)cc1)N1CCOCC1)(N1CCOCC1)N1CCOCC1 | -17.6%
CCN1CCN(S(=O)(=O)c2ccc(Cl)c(C(=O)N(C)Cc3cccs3)c2)CC1 | -14.6%
CS(=O)(=O)N(Cc1ccccc1)c1ccccc1C(=O)N1CCN(c2ccccc2)CC1 | -46.6%
Cc1cccc(NC(=O)c2cc([N+](=O)[O-])ccc2N2CCN(C)CC2)c1 | -61.9%
CCN1CCCC1CN(Cc1cc2cc(OC)ccc2[nH]c1=O)C(=O)NCc1ccccc1 (stereo not shown) | -46.4%
CCCCCCCN=CC1=C(O)CC(c2ccccc2)CC1=O (stereo not shown) | -6.52%
CCCCCCN=C(CC)c1c(O)n(CCCC)c(=O)[nH]c1=O | -55.4%
Cc1nc2sccn2c1-c1csc(NCc2ccccc2)n1 | 6.86%
COC(=O)c1ccsc1NC(=O)CN1CCN(Cc2ccc3c(c2)OCO3)CC1 | -78.4%
Cc1ccc(S(=O)(=O)N2CCCC(C)C2)cc1 (stereo not shown) | 12.9%
O=C(c1cccc(N2C(=O)c3ccccc3C2=O)c1)N1CCCC(C(F)(F)F)C1 (stereo not shown) | -53.9%
O=C(NCC1CC1)c1onc(CSc2ccncc2)c1C(=O)NCC1CC1 | -11.9%
CC(C)(C)c1ccc(C(=O)NCCCn2ccnc2)cc1.Cl | -11%
COc1ccc2c(c1)CCc1c(C(=O)Nc3c(C)n(C)n(-c4ccccc4)c3=O)noc1-2 | 4.63%
COc1ccc(-n2c(=O)n(Cc3ccccc3)c(=O)c3[nH]cnc32)cc1 | -17.1%
CCCn1c2ccccc2c2cnn(CC(=O)NCCN(C)C)c(=O)c21 | -60.1%
O=C(Cn1cc(SCc2cccc(Cl)c2)c2ccccc21)N1CCOCC1 | -33.1%
O=S(=O)(Oc1ccccc1C(=S)N1CCOCC1)c1ccc(Cl)cc1 | 3.56%
CN1CCN(C(=O)c2ccccc2-c2nc(-c3ccccc3)no2)CC1 | -25.5%
Cc1[nH]c2ccccc2c1C(=O)CN1CC=C(c2ccccc2)CC1 | -52.4%
CC(=O)Nc1ccc(NC(=O)c2cccc(S(=O)(=O)N(C)C3CCCCC3)c2)cc1 | 6.97%
O=C(NCc1cccc(Cl)c1)c1ccc2c(c1)OCO2 | 0.973%

Structure (SMILES) | hERG current change (%, negative = inhibition) at 10uM
CN(C)CCCNS(=O)(=O)c1cc(Cl)c(Cl)cc1Cl | -27.8%
CCOC(=O)C1(CC2CCCCO2)CCN(S(=O)(=O)c2cc(C)cs2)CC1 (stereo not shown) | -59%
Cc1cccc(NC(=O)CN2C(=O)/C(=C3\SC(=S)N(CC4CCCO4)C3=O)c3ccccc32)c1 (stereo not shown) | 12.9%
CC(C)n1nc(C(=O)NNC(=O)c2ccc(OC(F)F)cc2)c2ccccc2c1=O | -76.3%
O=C(CCCSc1nc2ccccc2[nH]1)N1CCN(c2ccc([N+](=O)[O-])cc2)CC1 | -79.9%
Cc1ccc2c(CN3CCN(CCO)CC3)cc(=O)oc2c1 | -74.9%
CCC1(c2ccc(F)cc2)NC(=O)N(CC(=O)N2c3ccccc3NC(=O)CC2C)C1=O (stereo not shown) | -58.4%
O=C(O)c1ccc2c3c(cccc13)C(=O)N(c1cccc3ccccc13)C2=O | 34.3%
CCCCn1c(=NC(C)=O)c(C#N)cc2c(=O)n3cccc(C)c3nc21 | -31%
COc1ccc(N)cc1NC(=O)CN1CCCC1 | 19.3%
COc1cccc(/C=N/n2c(-c3n[nH]c4c3CCC4)n[nH]c2=S)c1OC | 14.1%
O=c1cc(CN2CCN(C/C=C/c3ccccc3)CC2)c2cc(O)ccc2o1 | -77.5%
O=C(NNC(=O)c1ccccn1)c1cccc([N+](=O)[O-])c1 | 8.7%
CC(C)Cn1c(N)c(C(=O)CSc2nnnn2C)c(=O)n(C)c1=O | 4.91%
CCOc1ccc(NC(=O)c2ccccc2NC(=O)CN2CCN(C(C)=O)CC2)cc1 | -3.2%
CCOC(=O)C1(Cc2cccc(OC)c2)CCN(CC2CC=CCC2)CC1 (stereo not shown) | -71.7%
C[N+]1(C)CCC(OC(=O)C(c2ccccc2)c2ccccc2)CC1.[I-] | 1.2%
O=[N+]([O-])c1ccc(Cl)c(/C=N/N2CCN(Cc3ccc(Cl)cc3)CC2)c1 | 4.9%
c1ccc(CN2CCC3(CC2)Nc2ccccc2CO3)cc1 | -21.9%
O=C(O)c1nn(CC(=O)N2CCN(c3ccccc3)CC2)c(=O)c2ccccc12 | 8.36%
Cc1cc(/C=C2\SC(=S)NC2=O)c(C)n1-c1ccccc1 | 14.6%
CC(C)c1onc(C(=O)N2CCN(C(c3ccccc3)c3ccccc3)CC2)c1[N+](=O)[O-] | 13.6%
CCC(=O)c1ccc(OCC(O)Cn2nc(C)c(Br)c2C)cc1 (stereo not shown) | -97.8%

Structure (SMILES) | hERG current change (%, negative = inhibition) at 10uM
Cc1cc(Cl)ccc1NC(=O)CN1CCCC1 | 27.1%
Cc1[nH]n(-c2ccccc2)c(=O)c1C=NCc1ccco1 | -10.7%
O=C(c1ccc(Cl)c(S(=O)(=O)N2CCCC2)c1)N1CCCC(C(F)(F)F)C1 (stereo not shown) | -18.1%
COc1ccc(C(=O)Nc2nc3c(s2)CCCC3)cc1S(=O)(=O)N1CCCc2ccccc21 | -2.36%
O=C(Nc1cccnc1Cl)c1ccc(S(=O)(=O)N2CCCCCC2)cc1 | -8.39%
O=C(O)COc1ccccc1/C=N/NC(=O)c1ccc2c(c1)OCCO2 | -2.93%
COc1ccc(C(=O)n2nc(-c3ccco3)nc2N)cc1 | -2.65%
COc1ccc(CCN=C(N)NS(=O)(=O)c2ccccc2)cc1OC | 19.5%
O=C(NC(=S)Nc1ccccc1C(=O)O)c1ccc(-c2ccc(Br)cc2)o1 | 28.3%
CN1C(=O)S/C(=C/c2cccnc2)C1=O | -0.904%
COc1ccc(NC(=O)Nc2nnc(N3CCC(C)CC3)s2)cc1OC | -0.885%
CC(C)=CCCC(C)NC(=O)NC1CCCCC1 (stereo not shown) | -3.64%
COc1cccc(CN2CCN(CC#Cc3ccccc3)CC2CCO)c1 (stereo not shown) | -30.6%
Cc1ccc(NC(=O)C(C)N2CCOCC2)c(C(=O)c2ccccc2)c1 (stereo not shown) | -26.9%
CN(C)C1=NCCN1CCCC1CCCCC1 | -38.6%
CN(Cc1nc2ccccc2n1C)S(=O)(=O)c1ccc(Cl)cc1 | 3.21%
O=C(NNc1nc2ccccc2nc1C(F)(F)F)c1ccccc1 | 11.9%
CCOc1ccc(C)cc1S(=O)(=O)Nc1ccc(Cl)cn1 | -3.98%
Cl.OC(COCc1ccc2c(c1)OCO2)CN1CCCCC1 (stereo not shown) | -2.96%
CCOC(=O)C1C(=O)C=C(c2ccc(C)cc2)CC1c1ccco1 (stereo not shown) | 5.34%
O=C(O)CN1C(=O)/C(=C\c2cc(Br)ccc2OCc2ccc(Cl)cc2)SC1=S | 15.2%
Cc1ncc(CN2CCC(C(=O)Nc3cccc(-c4cscn4)c3)CC2)cn1 | -11.9%
